Each structure is given as a SMILES string. This is part of a sample that, as a whole, favours compounds with a hit. Of some 83,000 tested, about 20% had one in any assay.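 Cells were grown in 96-well plates and exposed to the test compound at a single concentration for 48 hours; results are reported as percent growth, with values below 10 considered active.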 Unmarked numbers belong to inactive results. The source made the active and inactive calls.

What all share (assay): NCI-60 one-dose screen, 48 h (100 = growth as untreated, 0 = no growth, -100 = all killed)
One test concerns SK-MEL-2 melanoma. The conditions noted are these: 10 µM unless noted.
Another test deals with EKVX NSCLC. Conditions: 10 µM unless noted.
In the next test the test system is SN12C renal. The conditions noted are these: 10 µM unless noted.
For the next test, the system named is UO-31 renal. Conditions: 10 µM unless noted.
The subject of a further test is ACHN renal. The conditions noted are these: 10 µM unless noted.
The next test has as its system CAKI-1 renal. Conditions: 10 µM.
The test system of a further test is A498 renal. The conditions noted are these: 10 µM unless noted.
The next test concerns CCRF-CEM leukemia. The conditions noted are these: 10 µM unless noted.
A further test concerns MOLT-4 leukemia. Conditions: 10 µM unless noted.
The test system of the next test is RPMI-8226 leukemia. The conditions noted are these: 10 µM unless noted.
The next test deals with OVCAR-8 ovarian. The conditions noted are these: 10 µM unless noted.
The subject of a further test is OVCAR-5 ovarian. The conditions noted are these: 10 µM unless noted.
The subject of another test is OVCAR-4 ovarian. The conditions noted are these: 10 µM unless noted.
In a further test the test system is SK-OV-3 ovarian. Conditions: 10 µM unless noted.
For another test, the system named is HS 578T breast. The conditions noted are these: 10 µM unless noted.
A further test relates to NCI/ADR-RES ovarian. Conditions: 10 µM unless noted.
The next test deals with SR leukemia. Conditions: 10 µM unless noted.
For another test, the system named is IGROV1 ovarian. Conditions: 10 µM unless noted.
A further test has as its system OVCAR-3 ovarian. The conditions noted are these: 10 µM unless noted.

Take `CC1(C)CC[C@]2(C(=O)N3CCCNCC3)CC[C@]3(C)C(=CC[C@@H]4[C@@]5(C)CCC(=O)C(C)(C)[C@@H]5CC[C@]43C)[C@H]2C1`: the growth is 108% in the test with SK-MEL-2 melanoma; 103% in the test with EKVX NSCLC; 98.7% with SN12C renal; 95.3% in the test on UO-31 renal; 105% in the test with ACHN renal; 89% in the test on CAKI-1 renal. The growth in the test with A498 renal was 109%; in the test on CCRF-CEM leukemia, 90.6%; in the test on MOLT-4 leukemia it was 106%; in the test with RPMI-8226 leukemia, 98.7%; in the test on OVCAR-8 ovarian, 103%; in the test with OVCAR-5 ovarian, 104%. Besides, the growth with OVCAR-4 ovarian was 116%; with SK-OV-3 ovarian it was 115%; in the test on HS 578T breast it was 106%; in the test on NCI/ADR-RES ovarian it was 100%.

For `Cc1cc(Cl)cc(NS(=O)(=O)c2ccc(-c3cnc(C4CC4)o3)cc2)c1`, the growth in the test with SK-MEL-2 melanoma is 78.1%; in the test on EKVX NSCLC, 39.4%; in the test on SN12C renal, 39.6%; with UO-31 renal it was 43.8%; with ACHN renal, 46.1%; in the test with CAKI-1 renal it was 37.1%. For the same molecule, the growth was 18.6% with CCRF-CEM leukemia; 25.9% in the test with MOLT-4 leukemia; 27.1% in the test with SR leukemia; 38.7% in the test on OVCAR-8 ovarian; 43.6% with OVCAR-5 ovarian; 66.2% in the test on OVCAR-4 ovarian. For the same molecule, the growth in the test with SK-OV-3 ovarian was 72.8%; in the test with IGROV1 ovarian, 33.2%; with OVCAR-3 ovarian, -24.3% (active); in the test on HS 578T breast, 35.6%; in the test with NCI/ADR-RES ovarian, 10.1%.

Turning to `O=C(Nc1ccc(F)cc1)c1cc(-c2ccc(F)cc2F)ccc1O`, the growth is -8.37% (active) in the test on SK-MEL-2 melanoma; 30.5% in the test with EKVX NSCLC; 3.57% (active) in the test with SN12C renal; -8.25% (active) in the test with UO-31 renal; 9.87% (active) in the test with ACHN renal; -0.83% (active) in the test on CAKI-1 renal. The growth with A498 renal is -28.7% (active); in the test with CCRF-CEM leukemia, 17.8%; in the test with MOLT-4 leukemia, 13.9%; in the test on SR leukemia, 26.2%; with RPMI-8226 leukemia, -11.7% (active); with OVCAR-8 ovarian, 7.54% (active). In addition, the growth is 69.4% in the test with OVCAR-5 ovarian; 11.2% with OVCAR-4 ovarian; -8.88% (active) in the test with SK-OV-3 ovarian; 14.7% in the test with IGROV1 ovarian; 6.06% (active) with OVCAR-3 ovarian; 6.19% (active) with HS 578T breast. The growth in the test on NCI/ADR-RES ovarian was 5.27% (active).

For `CC1CCN(S(=O)(=O)c2ncsc2-c2ccccc2)CC1`, the growth was 96.2% in the test with SK-MEL-2 melanoma; 74.7% with EKVX NSCLC; 95.4% in the test on SN12C renal; 86.9% in the test on UO-31 renal; 87% in the test with ACHN renal; 77.4% in the test with CAKI-1 renal. The growth in the test on A498 renal is 81.6%; with CCRF-CEM leukemia, 74.2%; in the test with MOLT-4 leukemia it was 66.7%; in the test on SR leukemia, 55.7%; in the test with RPMI-8226 leukemia, 25.5%; in the test on OVCAR-8 ovarian it was 101%. For the same molecule, the growth with OVCAR-5 ovarian is 94.8%; with OVCAR-4 ovarian it was 88.5%; in the test on SK-OV-3 ovarian, 95%; with HS 578T breast, 40.3%; in the test on NCI/ADR-RES ovarian it was 90%.

Take `COc1ccc(-c2nnc(SCc3ccc(O)c4ncccc34)n2-c2ccccc2)cc1`: the growth in the test with SK-MEL-2 melanoma is 33.8%; in the test with EKVX NSCLC, 23.6%; in the test on SN12C renal, 24.3%; in the test on UO-31 renal it was -12.2% (active); in the test with ACHN renal, 4.43% (active); with CAKI-1 renal it was 11.5%. The growth was 35.3% with A498 renal; 10.7% in the test on CCRF-CEM leukemia; 17.2% with MOLT-4 leukemia; 34.3% with SR leukemia; 10.9% in the test on RPMI-8226 leukemia; 16.1% in the test on OVCAR-8 ovarian. Further, the growth in the test with OVCAR-5 ovarian is 53.3%; in the test on OVCAR-4 ovarian it was 13.6%; in the test on SK-OV-3 ovarian, 12.5%; in the test on IGROV1 ovarian it was 10%; in the test with OVCAR-3 ovarian it was 8.67% (active); in the test on HS 578T breast, 22.1%. Moreover, the growth in the test with NCI/ADR-RES ovarian was 4.3% (active).

`C=C(C)C(=O)O[C@H]1C[C@@]2(C)OC(=CC2=O)[C@H](C)[C@H](O)[C@H]2OC(=O)C(=C)[C@@H]21`: the growth in the test with SK-MEL-2 melanoma was 43.1%; in the test with EKVX NSCLC, 73.6%; in the test with SN12C renal, 73.9%; in the test with UO-31 renal, 53.9%; in the test on ACHN renal, 31.9%; in the test with A498 renal it was 131%. Besides, the growth in the test with CCRF-CEM leukemia is 7.85% (active); with MOLT-4 leukemia it was 76.6%; in the test on SR leukemia, 38.1%; with RPMI-8226 leukemia, 27.1%; in the test with OVCAR-8 ovarian it was 71.9%; in the test with OVCAR-5 ovarian, 98.6%. Besides, the growth was 82.3% with OVCAR-4 ovarian; 89.7% in the test on SK-OV-3 ovarian; 69.7% with IGROV1 ovarian; 20.1% in the test with OVCAR-3 ovarian; 95.4% in the test with HS 578T breast; 84.1% in the test on NCI/ADR-RES ovarian.

As to `Cc1occc1-c1nc2s/c(=C\c3cn(-c4ccccc4)nc3-c3ccccc3)c(=O)n2n1`, the growth in the test on SK-MEL-2 melanoma is 99.9%; in the test on EKVX NSCLC it was 99.4%; in the test with SN12C renal, 89.3%; with UO-31 renal, 90.5%; with ACHN renal it was 108%; in the test with CAKI-1 renal, 89.2%. Also, the growth with A498 renal was 92.9%; with CCRF-CEM leukemia it was 90.9%; with MOLT-4 leukemia, 107%; in the test on RPMI-8226 leukemia, 99.1%; in the test with OVCAR-8 ovarian, 101%; in the test with OVCAR-5 ovarian, 99.5%. Also, the growth with OVCAR-4 ovarian is 97%; with SK-OV-3 ovarian, 113%; with IGROV1 ovarian, -96.2% (active); in the test with HS 578T breast, 105%; in the test on NCI/ADR-RES ovarian, 97.9%.

Consider `CC(C)c1nn(-c2ccccc2)c(N2CCCCC2)c1/C=N/NC(N)=S`, for which the growth with SK-MEL-2 melanoma was 104%; in the test with EKVX NSCLC it was 82.1%; with SN12C renal, 89.9%; with UO-31 renal, 64.5%; in the test on ACHN renal it was 87.2%; with CAKI-1 renal, 69.2%. Further, the growth is 66.2% with A498 renal; 89.7% in the test on CCRF-CEM leukemia; 83.6% with MOLT-4 leukemia; 88.8% in the test with SR leukemia; 78.2% in the test on RPMI-8226 leukemia; 97.1% in the test with OVCAR-8 ovarian. Also, the growth in the test on OVCAR-5 ovarian was 98.7%; in the test on OVCAR-4 ovarian it was 72.4%; with SK-OV-3 ovarian, 106%; in the test on IGROV1 ovarian, 83.9%; with HS 578T breast, 103%; in the test on NCI/ADR-RES ovarian, 86.9%.
